Results published in PubChem BioAssay (Tox21).
Results filed as inconclusive are left out. Unmarked numbers belong to inactive results. Active and inactive are the calls of the source. Calls come from the whole dose curve; as a rule, active = well fitted cell-killing curve with a large enough effect in the repeat runs; inconclusive = weak or mixed curves, or effect the other way; inactive = flat fitted curve, though single readings scatter.
% is set by controls: 0 for no effect and ±100 for the full control effect; potency is the fitted concentration of half-maximal effect.

Assay: qHTS RealTime-Glo MT Cell Viability Assay in HEK293 cells - 40 hour (AID 1224874); note: nearly all actives have a fitted effect of over 50% in size
Details: RealTime-Glo luminescence; max response: hits give low values
Excerpt: U.S. Tox21 Program National Center for Advancing Translational Sciences [NCATS] NIH Chemical Genomics Center [NCGC] U.S. Environmental Protection Agency [EPA] National Institutes of Environmental Health Sciences [NIEHS] National Toxicology Program [NTP] U.S. Food and Drug Administration [FDA] Tox21 Assay Overview: Measure of cell viability is critical in the cell-base assay. Analysis of cell viability is necessary for the characterization of cell responses to cytotoxic drugs and environmental stress. A RealTime-Glo MT Cell Viability Assay to monitor cell viability in real time of continues cell culture during 40 hours of compound treatment was used to screen Tox21 10K library compounds in Hek293 cells. The RealTime-Glo MT Cell Viability Assay is a nonlytic, homogeneous, bioluminescent method to measure cell viability in real time using a simple, plate-based method. The assay involves adding NanoLuc luciferase and a cell-permeant prosubstrate to cells in culture. Viable cells reduce the proprietary prosubstrate to generate a substrate for NanoLuc luciferase. This substrate diffuses from cells into the surrounding culture medium, where it is rapidly used by the NanoLuc Enzyme to produce a luminescent signal. The signal correlates with the number of viable cells, making the assay well suited for cytotoxicity studies.
Tox21 Assay Protocol Summary: The mixture of Hek293 cell suspension and reagents were dispensed at 600cells/6 ul/well in 1536-well tissue culture treated black solid bottom plates using a Multidrop dispenser. After the assay plates were incubated at a 37 C/5% CO2 incubator for 5 hours, 23 nL of compounds dissolved in DMSO, positive and negative controls was transferred to the assay plate by a pintool work station. The plates were incubated at 37 C for 40 hours. The luminescence intensity were measured at 0h, 8h, 16h, 24h, 32h and 40h time points using ViewLux plate reader during compound treatment.
For `S=C1NC=NC2N=CNC12` (stereo not given), the Potency was 17.4 µM (active). `C/C=C/C(=O)OCC(C)C` showed a max response of 5.85%. With `O[Si](c1ccccc1)(c1ccccc1)c1ccccc1` the Potency was 38.9 µM (active). Work on `CC1(C)[C@H](C(=O)OCc2cccc(Oc3ccccc3)c2)[C@@H]1C=C(Cl)Cl` yielded a max response of 4.05%. For `Cn1ccnc1`, the max response was 9.06%. Work on `COC(=O)c1ccc([N+](=O)[O-])cc1` yielded a max response of -4.75%. In the case of `COc1cc([C@@H]2c3cc4c(cc3[C@@H](O[C@@H]3O[C@@H]5CO[C@@H](C)O[C@H]5[C@H](O)[C@H]3O)[C@H]3COC(=O)[C@H]23)OCO4)cc(OC)c1O`, the Potency is reported as 0.684 µM (active). `O=[N+]([O-])c1ccc(CO)cc1` gave a max response of 7.7%. For `CN[C@H]1CC[C@@H](c2ccc(Cl)c(Cl)c2)c2ccc(S(N)(=O)=O)cc21`, the Potency was 19.5 µM (active). For `C/C=C/C(=O)C1=C(C)C=CCC1(C)C`, the max response was 1.31%. With `O=C(CCCCCCCCc1cccnc1)N1CCC(C=C(c2ccccc2)c2ccccc2)CC1` the Potency was 21.9 µM (active). With `O=C1OC(=O)c2cc(-c3ccc4c(c3)C(=O)OC4=O)ccc21` the max response was 0.595%. Compound `CSc1nnc(C(C)(C)C)c(=O)[nH]1` has a max response of 1.65%. Compound `CC/C=C\C/C=C\C/C=C\CCCCCCCC(=O)OC` has a max response of -12.1%. With `SC1CCCCC1` the max response was 6.15%. Work on `Cc1ccc2n[nH]nc2c1` yielded a max response of -0.793%. In the case of `CC(C=O)c1ccccc1` (stereo not given), the max response is reported as -16.6%. `C=Cc1ccc(O)c(OC)c1` showed a max response of 2.13%. For `N#CCCOCCC#N`, the max response was 2.28%. `O=c1cc[nH]cc1` gave a max response of 1.32%. With `c1ccc2c(c1)-c1ccc3ccc4cccc5cc-2c1c3c45` the max response was 8.42%. Compound `C=CC(=O)OCCOC1C2CCC1C1CC=CC12` (stereo not given) has a max response of 6.38%. In the case of `c1ccc(-c2ccc(C(c3ccccc3)n3ccnc3)cc2)cc1` (stereo not given), the Potency is reported as 26.8 µM (active). In the case of `Clc1cccc(Cl)n1`, the max response is reported as 3.2%. In the case of `CC(O)(c1ccc(Cl)cc1)c1ccc(Cl)cc1`, the Potency is reported as 24.5 µM (active). With `COc1cc(/C=C/C(=O)CC(=O)/C=C/c2ccc(O)c(OC)c2)ccc1O` the Potency was 22 µM (active). `Nc1ccc(Cl)c([N+](=O)[O-])c1` showed a max response of -19.2%. In the case of `CC(=O)CC(N)=O`, the max response is reported as 14.8%. Work on `CC(C)=NNC(N)=S` yielded a max response of 3.34%. Compound `C/C(=C\c1ccc(C(=O)O)cc1)c1ccc2c(c1)C(C)(C)CCC2(C)C` has a max response of -17.3%. For `N#Cc1ccc(C/C(=N/NC(=O)Nc2ccc(OC(F)(F)F)cc2)c2cccc(C(F)(F)F)c2)cc1`, the max response was -2.78%. Compound `CC/C=C(\C)C=O` has a max response of 4.52%. `CCCCCCCCCCCCCCCCC(C(=O)O)C(O)(CC(=O)O)C(=O)O` (stereo not given) showed a max response of -0.507%. Compound `Cc1cccc2c1ccc1ccccc12` has a max response of -16.2%. With `CC(=O)[C@]1(O)Cc2c(O)c3c(c(O)c2[C@@H](O[C@H]2C[C@H](N)[C@H](O)[C@H](C)O2)C1)C(=O)c1ccccc1C3=O` the Potency was 0.0601 µM (active). In the case of `Cc1ccc(C=O)cc1`, the max response is reported as 7.49%. In the case of `CCCCCCCCc1ccc(Nc2ccc(CCCCCCCC)cc2)cc1`, the max response is reported as -0.6%. Compound `O=C(c1ccccc1)c1ccc(Cl)cc1` has a max response of 0.405%. For `CCCCCN=C(N)N/N=C/c1c[nH]c2ccc(OC)cc12`, the Potency was 4.25 µM (active). `Oc1ccc(Cl)cc1C1CCCC1` showed a max response of -29.3%.
